Records with an inconclusive call do not appear. Entries that show only a call come without a potency. Calls of active or inactive are those of the source. Unless noted, the call rests on the fitted dose curve; in most records, active means well fitted curve in the direction sought with a large enough effect; inconclusive means small, poorly fitted or top-dose-only effect, or another doubt; inactive means no such curve, though single readings can be large; an effect the other way counts as inactive or inconclusive.
Tests used:
[1] = biological target: ATPase family AAA domain-containing protein 5 (Homo sapiens) (UniProt Q96QE3); experiment: Validation screen for small molecules that inhibit ELG1-dependent DNA repair in human embryonic kidney (HEK293T) cells expressing luciferase-tagged ELG1 (AID 493107); further: nearly all actives have a fitted effect of over 70% in size; further: potency means the concentration at half of the fitted maximal effect
Chain of ATPase family AAA domain-containing protein 5 (Homo sapiens) (Q96QE3 whole entry, looked up, the tested form may be a part): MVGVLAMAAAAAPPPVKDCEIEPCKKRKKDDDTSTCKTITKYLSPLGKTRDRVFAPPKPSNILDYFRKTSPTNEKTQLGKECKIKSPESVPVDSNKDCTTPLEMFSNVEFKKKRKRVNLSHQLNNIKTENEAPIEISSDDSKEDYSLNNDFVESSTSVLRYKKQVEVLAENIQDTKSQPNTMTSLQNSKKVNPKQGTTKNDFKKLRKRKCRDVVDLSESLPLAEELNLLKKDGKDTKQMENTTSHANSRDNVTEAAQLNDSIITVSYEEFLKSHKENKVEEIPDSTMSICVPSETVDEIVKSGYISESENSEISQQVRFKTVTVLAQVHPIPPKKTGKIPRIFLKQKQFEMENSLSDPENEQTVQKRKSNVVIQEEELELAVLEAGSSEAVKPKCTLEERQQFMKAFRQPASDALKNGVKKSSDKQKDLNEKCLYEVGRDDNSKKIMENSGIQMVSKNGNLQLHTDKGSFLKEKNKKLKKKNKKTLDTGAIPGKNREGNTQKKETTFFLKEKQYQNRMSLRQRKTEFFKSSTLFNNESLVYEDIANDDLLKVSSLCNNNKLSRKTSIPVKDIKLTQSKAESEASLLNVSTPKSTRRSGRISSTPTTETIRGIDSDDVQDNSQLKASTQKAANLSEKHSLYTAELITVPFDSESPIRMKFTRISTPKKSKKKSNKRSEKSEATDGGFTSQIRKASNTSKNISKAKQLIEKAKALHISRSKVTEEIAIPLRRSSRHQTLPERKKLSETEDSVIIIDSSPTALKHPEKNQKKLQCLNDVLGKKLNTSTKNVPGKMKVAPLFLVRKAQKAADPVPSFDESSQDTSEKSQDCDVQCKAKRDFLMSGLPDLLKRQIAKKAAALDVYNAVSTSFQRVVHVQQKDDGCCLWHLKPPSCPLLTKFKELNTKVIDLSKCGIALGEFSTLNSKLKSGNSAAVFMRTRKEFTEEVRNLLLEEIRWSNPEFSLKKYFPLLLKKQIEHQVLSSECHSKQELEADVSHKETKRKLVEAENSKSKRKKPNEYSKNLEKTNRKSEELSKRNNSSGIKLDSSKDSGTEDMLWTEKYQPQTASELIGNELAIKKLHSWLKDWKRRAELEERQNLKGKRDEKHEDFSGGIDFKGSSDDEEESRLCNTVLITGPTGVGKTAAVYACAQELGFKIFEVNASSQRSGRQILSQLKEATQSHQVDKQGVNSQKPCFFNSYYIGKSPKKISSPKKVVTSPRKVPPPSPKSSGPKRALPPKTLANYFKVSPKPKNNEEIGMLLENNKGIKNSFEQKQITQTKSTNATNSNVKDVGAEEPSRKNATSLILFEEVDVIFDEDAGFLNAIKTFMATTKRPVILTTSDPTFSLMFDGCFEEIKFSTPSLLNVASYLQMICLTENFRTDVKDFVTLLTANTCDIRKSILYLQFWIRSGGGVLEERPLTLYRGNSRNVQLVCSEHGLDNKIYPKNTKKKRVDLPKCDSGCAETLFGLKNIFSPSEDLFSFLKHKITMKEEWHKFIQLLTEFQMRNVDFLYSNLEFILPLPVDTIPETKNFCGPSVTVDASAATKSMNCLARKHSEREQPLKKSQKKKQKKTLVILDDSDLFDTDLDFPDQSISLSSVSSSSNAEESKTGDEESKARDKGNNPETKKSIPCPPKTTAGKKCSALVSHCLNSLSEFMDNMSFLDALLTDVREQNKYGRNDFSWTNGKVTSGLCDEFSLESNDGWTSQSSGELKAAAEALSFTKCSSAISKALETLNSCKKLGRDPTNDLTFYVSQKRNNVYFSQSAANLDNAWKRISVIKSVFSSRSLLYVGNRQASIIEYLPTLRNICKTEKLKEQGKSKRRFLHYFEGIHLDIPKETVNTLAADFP
Method in brief: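 Compounds reducing 5-fluorouridine-driven ELG1-luciferase signal in HEK293T cells were scored; exposure lasted 16 hr at 37 °C with luminescence detected via ONE-Glo.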

[2] = biological target: Thyrotropin-releasing hormone receptor (Homo sapiens) (UniProt P34981); experiment: qHTS for Small Molecule Agonists and Allosteric Enhancers of Human TRH Receptor: Validation Screen for Agonists (AID 493127;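 active means calcium activation more than 3 SD above the typical response in the agonist read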;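 further: intracellular calcium rise by fluo-8 fluorescence before TRH EC20 addition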); conditions: TRH receptor agonist cell assay; at 2 µM; stronger effect = higher value
Chain of Thyrotropin-releasing hormone receptor (Homo sapiens) (P34981 whole entry, looked up): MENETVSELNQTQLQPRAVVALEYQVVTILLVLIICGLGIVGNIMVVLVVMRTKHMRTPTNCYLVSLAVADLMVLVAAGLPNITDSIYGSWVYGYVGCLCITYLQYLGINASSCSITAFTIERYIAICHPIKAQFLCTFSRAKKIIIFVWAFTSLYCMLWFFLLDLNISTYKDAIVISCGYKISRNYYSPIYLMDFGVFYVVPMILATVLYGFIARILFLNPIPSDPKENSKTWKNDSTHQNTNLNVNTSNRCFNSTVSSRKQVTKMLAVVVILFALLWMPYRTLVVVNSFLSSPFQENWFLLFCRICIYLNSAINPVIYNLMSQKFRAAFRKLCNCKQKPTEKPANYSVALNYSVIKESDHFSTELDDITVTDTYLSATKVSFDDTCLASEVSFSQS
Method in brief: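 Kinetic fluorescence assay of agonist-induced calcium release: overnight-plated TRHR cells, room-temperature fluo-8 loading, baseline then compound addition with per-second reads.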

[3] = Nrf2 qHTS screen for inhibitors: Validation (AID 493153; active means well fitted inhibition curve with a large enough effect in the main read-out, with a control signal flat, not every such curve was filed as active); conditions: Potency: luciferase luminescence; viability change: measured here: cytotoxicity max response
Method in brief: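 In this counterscreened reporter format, each well gives two signals: CellTiter-Fluor fluorescence for cytotoxicity and ARE-luciferase luminescence for Nrf2 function. A549 ARE_Fluc cells in 5% FBS OPTI-MEM were exposed to compound titrations for 18-24 h.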

[4] = qHTS for Inhibitors of Cell Surface uPA Generation: Validation Assay (AID 493164);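 further: RAW 264.7 macrophage cells exposed to compound for 18 h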
Method in brief: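 Compounds are titrated over seven points (2.45 nM–38.3 uM final) onto pre-plated RAW 264.7 cells and incubated for 18 h. Retained intracellular ATP, measured with ATP-Lite, indicates blocked lethal factor entry.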

[5] = biological target: Galactokinase (Homo sapiens) (UniProt P51570); experiment: qHTS Validation Assay for Inhibitors of Human Galactokinase (GALK) (AID 493189)
Chain of Galactokinase (Homo sapiens) (P51570 whole entry, looked up): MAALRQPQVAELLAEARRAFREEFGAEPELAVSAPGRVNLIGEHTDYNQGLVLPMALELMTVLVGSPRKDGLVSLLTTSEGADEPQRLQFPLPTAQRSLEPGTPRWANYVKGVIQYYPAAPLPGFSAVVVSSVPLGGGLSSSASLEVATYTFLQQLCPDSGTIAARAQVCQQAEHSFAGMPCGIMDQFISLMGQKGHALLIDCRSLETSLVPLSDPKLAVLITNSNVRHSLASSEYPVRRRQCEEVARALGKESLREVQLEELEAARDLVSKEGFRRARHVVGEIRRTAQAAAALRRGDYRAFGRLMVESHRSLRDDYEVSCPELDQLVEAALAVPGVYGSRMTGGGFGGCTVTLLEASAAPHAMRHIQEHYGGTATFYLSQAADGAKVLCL
Method in brief: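 Enzyme activity is inferred from ATP consumption: human GALK phosphorylates galactose (100 uM) using 35 uM ATP for 1 h at room temperature, and luciferase-based Kinase-Glo Plus reports unconsumed ATP.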

[6] = Validation screen for small molecules that induce DNA re-replication in SW480 colon adenocarcinoma cells (AID 504364)
Method in brief: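 Hoechst-stained SW480 nuclei, imaged at 405 nm excitation after 48 hr compound exposure, were counted for elevated DNA content as the re-replication signal.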

[7] = biological target: Peptidyl-prolyl cis-trans isomerase NIMA-interacting 1 (Homo sapiens) (UniProt Q13526); experiment: qHTS Validation Assay to Find Inhibitors of Pin1 (AID 504536; active means well fitted inhibition curve with a large enough effect in the polarisation, with a control signal flat, not every such curve was filed as active; the % refers to the polarisation)
Chain of Peptidyl-prolyl cis-trans isomerase NIMA-interacting 1 (Homo sapiens) (Q13526 whole entry, looked up): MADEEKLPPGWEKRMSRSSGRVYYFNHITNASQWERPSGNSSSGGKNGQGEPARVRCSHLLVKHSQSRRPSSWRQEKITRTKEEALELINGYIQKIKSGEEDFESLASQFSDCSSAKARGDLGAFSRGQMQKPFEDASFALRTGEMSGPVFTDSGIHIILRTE
Method in brief: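 Fluorescence polarization competition: compounds (titration) displace HiFluor-488-labeled Pin1-1b peptide from Pin1 (0.3 uM final) in pH 7.5 HEPES buffer with DTT, 10 min at room temperature; %Activity normalized to no-enzyme wells, curves fitted.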

[8] = biological target: Phosphoglycerate kinase, glycosomal (Trypanosoma brucei brucei) (UniProt P07378); experiment: qHTS Validation Assay to Find Inhibitors of Phosphoglycerate Kinase (AID 504547)
Chain of Phosphoglycerate kinase, glycosomal (Trypanosoma brucei brucei) (P07378 whole entry, looked up): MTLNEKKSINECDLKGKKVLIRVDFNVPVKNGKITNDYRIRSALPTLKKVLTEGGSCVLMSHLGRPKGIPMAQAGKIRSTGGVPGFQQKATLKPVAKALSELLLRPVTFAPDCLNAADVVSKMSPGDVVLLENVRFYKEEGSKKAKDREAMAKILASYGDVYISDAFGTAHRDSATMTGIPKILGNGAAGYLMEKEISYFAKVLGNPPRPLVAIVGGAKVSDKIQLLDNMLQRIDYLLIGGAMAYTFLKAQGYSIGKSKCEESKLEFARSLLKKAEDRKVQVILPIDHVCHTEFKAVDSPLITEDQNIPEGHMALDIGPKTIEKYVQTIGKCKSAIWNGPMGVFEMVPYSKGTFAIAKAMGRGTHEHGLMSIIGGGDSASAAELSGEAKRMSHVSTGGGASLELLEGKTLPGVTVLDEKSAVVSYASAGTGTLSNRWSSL
Method in brief: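 Luminescence end-point (Kinase-Glo Plus, 10 min) after a 60 min room-temperature coupled reaction. GAPDH at 100nM final supplies 1,3-BPG to PGK. Buffer: 100mM TEA pH 7.6, 5mM MgCl2, 0.01% Tween-20. Wells lacking PGK served as controls.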

[9] = biological target: phosphoglycerate mutase (Leishmania major) (UniProt Q4Q090); experiment: qHTS Validation Assay to Find Inhibitors of Phosphoglycerate Mutase (AID 504548); further: series mostly up to about 58 µM
Chain of phosphoglycerate mutase (Leishmania major) (Q4Q090 1-553): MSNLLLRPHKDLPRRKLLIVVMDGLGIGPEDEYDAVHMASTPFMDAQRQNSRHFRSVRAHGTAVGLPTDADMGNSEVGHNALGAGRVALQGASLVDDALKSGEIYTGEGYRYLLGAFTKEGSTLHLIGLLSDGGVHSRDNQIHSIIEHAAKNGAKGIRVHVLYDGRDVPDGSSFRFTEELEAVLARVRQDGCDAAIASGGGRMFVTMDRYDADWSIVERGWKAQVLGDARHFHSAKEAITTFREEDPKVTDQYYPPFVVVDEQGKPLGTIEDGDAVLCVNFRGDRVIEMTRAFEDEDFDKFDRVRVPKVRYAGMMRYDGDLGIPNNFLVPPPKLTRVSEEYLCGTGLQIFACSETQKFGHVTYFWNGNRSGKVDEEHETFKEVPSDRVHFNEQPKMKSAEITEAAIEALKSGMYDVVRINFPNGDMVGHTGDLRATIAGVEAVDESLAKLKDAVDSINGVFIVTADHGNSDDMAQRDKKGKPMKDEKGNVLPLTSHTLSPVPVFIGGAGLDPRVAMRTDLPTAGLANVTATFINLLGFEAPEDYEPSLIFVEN
Method in brief: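 Lm PGAM at 1.25 nM final with substrate in 100 mM TEA pH 7.6, 5 mM MgCl2, 0.01% Tween-20; 45 min at room temperature. Kinase-GloPlus added, 10 min, end-point luminescence read.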

[10] = biological target: Ubiquitin carboxyl-terminal hydrolase 1 (Homo sapiens) (UniProt O94782); experiment: Inhibitors of USP1/UAF1: Pilot qHTS (AID 504865);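 further: rhodamine fluorescence freed from ubiquitin-rhodamine substrate followed over time; top concentration of the series differs between compounds; nearly all actives have a fitted effect of over 35% in size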
Chain of Ubiquitin carboxyl-terminal hydrolase 1 (Homo sapiens) (O94782 whole entry, looked up): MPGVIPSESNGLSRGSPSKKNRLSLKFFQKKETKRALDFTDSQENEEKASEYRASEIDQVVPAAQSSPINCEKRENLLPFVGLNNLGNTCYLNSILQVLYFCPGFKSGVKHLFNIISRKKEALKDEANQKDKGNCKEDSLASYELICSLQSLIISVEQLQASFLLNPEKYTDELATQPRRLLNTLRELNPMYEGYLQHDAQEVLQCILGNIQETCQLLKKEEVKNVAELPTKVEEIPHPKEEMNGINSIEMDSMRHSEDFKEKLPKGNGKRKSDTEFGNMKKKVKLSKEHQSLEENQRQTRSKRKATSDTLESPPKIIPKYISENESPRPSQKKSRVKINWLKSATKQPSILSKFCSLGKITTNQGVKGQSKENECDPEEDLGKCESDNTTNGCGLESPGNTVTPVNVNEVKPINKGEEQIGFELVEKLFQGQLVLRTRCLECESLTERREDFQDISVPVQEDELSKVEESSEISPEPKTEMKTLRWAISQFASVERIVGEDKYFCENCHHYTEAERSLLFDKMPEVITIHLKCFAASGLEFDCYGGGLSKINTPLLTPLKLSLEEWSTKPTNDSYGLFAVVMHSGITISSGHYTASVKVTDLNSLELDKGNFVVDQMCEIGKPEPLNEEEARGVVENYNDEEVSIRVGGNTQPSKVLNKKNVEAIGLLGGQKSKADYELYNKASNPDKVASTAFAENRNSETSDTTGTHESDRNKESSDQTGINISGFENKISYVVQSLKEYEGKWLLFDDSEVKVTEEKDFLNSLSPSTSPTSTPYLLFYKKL
Method in brief: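 Enzyme-free wells gave the negative control, while test wells held 1nM USP1/UAF1 preincubated with compound for 15 min at room temperature. Ub-Rho at 150nM final started the reaction, and fluorescence at 480/540 nm was recorded kinetically.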

[11] = qHTS for Inhibitors of ATXN expression: Validation (AID 588378); further: series mostly up to about 57 µM; nearly all actives have a fitted effect of over 75% in size
Method in brief: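 After a 2 h attachment and 24 h compound incubation, HEK293-ATXN2-FFLuc wells are read for fluorescence at 405 nm excitation/525 nm emission as a viability measure, then for Bright-Glo luminescence reflecting ATXN2 expression.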

[12] = qHTS for Inhibitors of ATXN expression: Validation of Cytotoxic Assay (AID 588349)
Method in brief: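 Toxicity of test compounds toward HEK293 cells is scored from cellular ATP content measured by CellTiter Glo. Cells receive titrated doses and incubate 72 hr at 37 degrees C beforehand.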

[13] = biological target: Estrogen receptor (Homo sapiens) (UniProt P03372); experiment: qHTS assay for small molecule antagonists of estrogen receptor alpha signaling (AID 588513; active means well fitted curve in the direction sought with a large enough effect in the signal ratio, with a control signal flat, not every such curve was filed as active; the % refers to the signal ratio)
Method in brief: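 Antagonist-mode qHTS in ER-alpha-UAS-bla HEK 293 cells: compound titration, 0.5nM estradiol for 18 h, CCF4 fluorescence, Hill-derived IC50.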

[14] = biological target: Estrogen receptor (Homo sapiens) (UniProt P03372); experiment: qHTS assay for small molecule agonists of estrogen receptor alpha signaling (AID 588514; calls by dose curve; further: nearly all actives have a fitted effect of over 70% in size)
Method in brief: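 Fluorescence from CCF4 cleavage reports ER-alpha-driven beta-lactamase expression in HEK 293 cells treated 18 hrs at 37 C. Data normalized to 17-beta-estradiol (20 nM) and DMSO, fitted to Hill equation.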

[15] = biological target: DNA dC->dU-editing enzyme APOBEC-3G (Homo sapiens) (UniProt Q9HC16); experiment: qHTS for inhibitors of Vif-A3G interactions: Validation (AID 588379)
Chain of DNA dC->dU-editing enzyme APOBEC-3G (Homo sapiens) (Q9HC16 whole entry, looked up): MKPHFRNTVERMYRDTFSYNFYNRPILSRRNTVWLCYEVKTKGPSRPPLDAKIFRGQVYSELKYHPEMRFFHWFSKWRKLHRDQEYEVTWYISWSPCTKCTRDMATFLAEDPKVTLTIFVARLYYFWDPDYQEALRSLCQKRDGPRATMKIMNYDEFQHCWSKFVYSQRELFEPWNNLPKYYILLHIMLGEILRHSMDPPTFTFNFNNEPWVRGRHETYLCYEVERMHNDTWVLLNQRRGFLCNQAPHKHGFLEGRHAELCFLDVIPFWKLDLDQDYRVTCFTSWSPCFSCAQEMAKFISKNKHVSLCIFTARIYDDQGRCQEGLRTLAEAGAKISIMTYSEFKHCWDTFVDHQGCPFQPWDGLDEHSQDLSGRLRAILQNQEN
Method in brief: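 Yellow fluorescence (Ex 488, Em 500-530) of Vif-coexpressing HeLa A3G-eYFP cells, scanned by Acumen cytometer, reports blocked A3G degradation. Cells plated at 700/well overnight at 37 deg C before compound addition, then a further overnight compound incubation at 37 deg C.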

| SMILES | Potency [1] | activation [2] | Potency [3] | viability change [3] [%] | outcome [4] | outcome [5] | outcome [6] | outcome [7] | outcome [8] | outcome [9] | Potency [10] | Potency [11] | Potency [12] | outcome [13] | Potency [14] | outcome [15] |
| --- | --- | --- | --- | --- | --- | --- | --- | --- | --- | --- | --- | --- | --- | --- | --- | --- |
| CCCCCN(CCCCC)C(=O)C(CCC(=O)O)NC(=O)c1ccc(Cl)c(Cl)c1 (centres undefined) | inactive | 1% (inactive) | inactive | 3.55 | inactive | inactive | inactive | inactive | inactive | inactive | inactive | inactive | – | – | – | – |
| NC/C=C/C(=O)O | inactive | 0.688% (inactive) | inactive | -0.253 | inactive | inactive | inactive | inactive | inactive | inactive | inactive | inactive | inactive | – | – | – |
| Nc1c2c(nc3ccccc13)CCCC2O (centres undefined) | inactive | 1.62% (inactive) | inactive | 6.52 | inactive | inactive | inactive | inactive | inactive | – | inactive | inactive | inactive | – | – | – |
| CC(=O)Nc1nnc(S(N)(=O)=O)s1 | inactive | 1.38% (inactive) | inactive | 3.35 | inactive | inactive | inactive | inactive | inactive | inactive | inactive | inactive | inactive | inactive | inactive | – |
| CO[C@@]1(NC(=O)CSCC#N)C(=O)N2C(C(=O)O)=C(CSc3nnnn3C)CS[C@@H]21 | inactive | 1.44% (inactive) | inactive | 1.13 | inactive | inactive | inactive | – | inactive | inactive | inactive | inactive | inactive | – | – | – |
| CCCOc1ccccc1-c1nc2n[nH]nc2c(=O)[nH]1 | inactive | -3.25% (inactive) | inactive | -11.3 | inactive | inactive | inactive | – | inactive | – | inactive | inactive | inactive | – | – | inactive |
| C(=C\c1ccccc1)/CN1CCN(C(c2ccccc2)c2ccccc2)CC1 | inactive | 0.438% (inactive) | inactive | -2.4 | inactive | inactive | inactive | inactive | inactive | inactive | – | inactive | inactive | – | – | – |
| CCN1CCC[C@H]1CNC(=O)c1c(O)c(Cl)cc(Cl)c1OC | inactive | 0.938% (inactive) | inactive | -0.523 | inactive | inactive | inactive | inactive | inactive | inactive | inactive | inactive | inactive | – | – | inactive |
| C=CCc1ccccc1OCC(O)CNC(C)C (centres undefined) | inactive | 0.312% (inactive) | inactive | -7.73 | inactive | inactive | inactive | inactive | inactive | inactive | inactive | – | inactive | – | – | – |
| COCCOC(=O)C1=C(C)NC(C)=C(C(=O)OC(C)C)C1c1cccc([N+](=O)[O-])c1 (centres undefined) | 11.6 µM (active) | -5.81% (inactive) | inactive | 0.126 | inactive | inactive | inactive | inactive | inactive | – | inactive | inactive | – | – | – | – |
| CCN1CCc2nc(N)oc2CC1 | inactive | 0.875% (inactive) | inactive | -0.627 | inactive | inactive | inactive | inactive | inactive | – | inactive | inactive | inactive | – | – | – |
| FC(F)(F)c1ccccc1-n1ccnc1 | inactive | -2.62% (inactive) | inactive | 12.3 | inactive | inactive | inactive | inactive | inactive | inactive | inactive | inactive | – | – | – | inactive |
| CN(C)C/C=C(/c1ccc(Br)cc1)c1cccnc1 | inactive | 0.375% (inactive) | inactive | 11.1 | inactive | inactive | inactive | inactive | inactive | inactive | inactive | – | inactive | – | – | – |
| COc1cc2c(cc1OC)-c1cc(=Nc3c(C)cc(C)cc3C)n(C)c(=O)n1CC2 | 13 µM (active) | -6.75% (inactive) | inactive | -6.02 | inactive | inactive | inactive | – | inactive | inactive | – | inactive | inactive | – | – | – |
| c1cnc(N2CCN(Cc3ccc4c(c3)OCO4)CC2)nc1 | inactive | -3.31% (inactive) | inactive | 2.39 | inactive | inactive | inactive | – | inactive | inactive | inactive | inactive | inactive | – | – | inactive |
| CCOC(=O)c1cnc2c(cnn2CC)c1NN=C(C)C | inactive | -4.75% (inactive) | inactive | -1.57 | inactive | inactive | inactive | inactive | inactive | inactive | inactive | inactive | inactive | – | – | inactive |
| CCN(CC)CC(=O)Nc1c(C)cccc1C | inactive | 1.5% (inactive) | inactive | -7.11 | inactive | inactive | inactive | inactive | inactive | inactive | – | inactive | inactive | – | – | – |
| CC(=O)Oc1cc(C(C)C)c(OCCN(C)C)cc1C | inactive | 1.31% (inactive) | inactive | -6.98 | inactive | inactive | inactive | inactive | inactive | inactive | inactive | inactive | inactive | – | – | – |
| Cc1ccc(=O)n(-c2ccccc2)c1 | inactive | 0.875% (inactive) | inactive | -2.33 | inactive | inactive | inactive | inactive | inactive | inactive | inactive | inactive | inactive | – | – | inactive |
